Bioassay records from PubChem BioAssay.
The list is not random: actives were taken first. Their share in the collection is about 19%.
TDP1 cell noCPT: qHTS for Inhibitors of human tyrosyl-DNA phosphodiesterase 1 (TDP1): qHTS in cells in absence of CPT | Potency, µM (highest dose often 46.2 µM), for the others: at the highest dose activity change, negative = growth inhibition, actives largely listed as inhibitors | AID 686978, 2013 | 15% of 420,000 active | DT40 Tdp1-/- hTDP1 cells, no CPT, ATP luminescence, 48 h; also: potency is read from the fitted curve at half-maximal effect; % is scaled to controls: 0 for no effect and ±100 for the full control effect; nearly all actives have a fitted effect of over 55% in size
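Compound effects on proliferation are scored in DT40 Tdp1-/-;hTDP1 cells in the absence of CPT. ATP levels (CellTiter-Glo luminescence) are recorded after a ≥48 hr, 37 °C incubation.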
TDP1 inh: inhibitors of human tyrosyl-DNA phosphodiesterase TDP1 | Q9NUW8 | recombinant TDP1, AlphaScreen DNA substrate cleavage | Potency, µM (highest dose often 130 µM), inactives show at the highest dose activity change, negative = inhibition, actives largely listed as inhibitors | 0.28% of 350,000 active; also: potency is read from the fitted curve at half-maximal effect; % is scaled to controls: 0 for no effect and ±100 for the full control effect; nearly all actives have a fitted effect of over 40% in size
Target sequence (Q9NUW8 whole entry, looked up): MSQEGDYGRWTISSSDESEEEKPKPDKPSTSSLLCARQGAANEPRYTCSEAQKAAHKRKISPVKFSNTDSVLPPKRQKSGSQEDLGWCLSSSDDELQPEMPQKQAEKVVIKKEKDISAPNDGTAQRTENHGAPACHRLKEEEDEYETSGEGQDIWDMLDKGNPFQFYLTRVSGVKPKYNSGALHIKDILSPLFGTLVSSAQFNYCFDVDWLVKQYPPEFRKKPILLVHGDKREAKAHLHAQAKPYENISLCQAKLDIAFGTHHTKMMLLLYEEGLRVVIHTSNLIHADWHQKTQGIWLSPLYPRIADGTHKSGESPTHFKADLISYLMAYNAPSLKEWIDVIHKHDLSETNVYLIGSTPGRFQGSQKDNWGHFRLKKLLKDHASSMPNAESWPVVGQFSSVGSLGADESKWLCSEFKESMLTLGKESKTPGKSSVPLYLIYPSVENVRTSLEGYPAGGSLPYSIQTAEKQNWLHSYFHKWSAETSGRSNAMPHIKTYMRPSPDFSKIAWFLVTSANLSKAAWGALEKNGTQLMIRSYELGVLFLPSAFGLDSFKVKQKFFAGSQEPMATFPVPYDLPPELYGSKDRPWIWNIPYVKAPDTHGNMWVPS
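Steps: enzyme plus compound, 15 min RT; add biotin/phosphotyrosine-FITC oligonucleotide (15 nM final), react 5 min; add donor/acceptor beads (10 ug/ml final), 10 min; read AlphaScreen. Tdp1 at 1 nM final.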
IL-1B inflam inh: inflammasome signaling inhibition, IL-1 beta readout. THP-1 LPS/ATP IL-1B secretion, AlphaLISA, 16 h; active compounds read low. activity change, % at 57.5 µM. 4.7% of 360,000 active; in the data active = activity change below about -50%; inconclusive = mostly about -30% to -49%; also: % is scaled to controls: 0 for no effect and ±100 for the full control effect
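Secreted IL-1B measured by AlphaLISA bead assay after 16 h compound exposure of THP-1 cells; compounds (final up to 57.5 uM) added 1 h before LPS (250 ng/mL) and ATP (1.25 mM) stimulation; lower signal means less secretion.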
HepG2 viability: HepG2 cytotoxicity, counter-screen for TGF-b inhibitors | AID 588856 | 0.76% of 410,000 active | Potency, µM (highest dose often 46.1 µM), for inactives: top-dose activity change, negative = cytotoxicity, most hits filed as cytotoxic | HepG2 CAGA-GFP viability, ATP luminescence, 18 h; also: potency is read from the fitted curve at half-maximal effect
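HepG2 CAGA-GFP cells (1000/well, DMEM with 1% FBS) received compound, then TGF-beta at 500 pg/mL final, and were incubated 18 hours at 37 degrees C. Viability was read by CellTiter-Glo luminescence. Media-only wells were set as complete cell-killing and DMSO as no toxicity.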
DT40 TDP1 CPT: growth inhibition of DT40 Tdp1-/-;hTDP1 cells with camptothecin (screen for TDP1 inhibitors) | chicken DT40 Tdp1-/-;hTDP1 cells + 20 nM CPT, ATP luminescence, 48 h | Potency, µM (titrated, usually from 46.2 µM), for inactives: at the highest dose activity change, negative = growth inhibition, actives largely listed as inhibitors | 12% of 420,000 active; also: potency is read from the fitted curve at half-maximal effect; % is scaled to controls: 0 for no effect and ±100 for the full control effect; nearly all actives have a fitted effect of over 55% in size
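Chicken DT40 Tdp1-/- cells complemented with human TDP1, 400 cells/well, exposed to compounds plus 20 nM camptothecin for at least 48 h at 37 C; viability read as ATP content by CellTiter-Glo luminescence.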
TGFb SMAD3 inh: TGF-b pathway inhibition; HepG2 CAGA-GFP TGF-b/SMAD3 reporter, GFP fluorescence, 18 h; TGF-beta stimulated, 500 pg/mL final; Potency, µM (highest dose often 46.1 µM), inactives show at the highest dose activity, negative = inhibition, hits mostly inhibitors; 1.2% of 410,000 active; AID 588855; also: potency is read from the fitted curve at half-maximal effect; % is scaled to controls: 0 for no effect and ±100 for the full control effect; nearly all actives have a fitted effect of over 65% in size
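First, reporter cells (HEPG2 CAGA-GFP) rested 2 h at 37 degrees C. Next, compounds were pinned in and TGF-beta added to 500 pg/mL final. After 18 h, GFP was imaged per cell and summed per well.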
Numbers without * were called inactive; ? = inconclusive; . = no result given; [ ] = another dose, or the depositor's remark. Unless noted, calls follow the shape of the dose curve; as a rule, active = well fitted curve in the direction sought with a large enough effect; inconclusive = small, poorly fitted or top-dose-only effect, or another doubt; inactive = no such curve, though single readings can be large; an effect the other way counts as inactive or inconclusive.

SMILES	TDP1 cell noCPT	TDP1 inh	IL-1B inflam inh	HepG2 viability	DT40 TDP1 CPT	TGFb SMAD3 inh
Fc1ccc(-c2cc(-c3ccc(F)cc3)c3c(n2)-c2cc(F)ccc2OC3)cc1	-21%	2%	.	-31%	?	9%
CN1CCN(c2ncncc2-c2ccccc2Cl)CC1	0%	.	.	.	8%	.
CCOc1ccccc1NC(=O)NNS(=O)(=O)c1cc(OC)ccc1OC	-21%	3%[56.1 µM]	2	-35%	-9%	-9%
CCC(=O)c1ccc(OCC(=O)OCC(=O)c2cc(C)n(CC3CCCO3)c2C)cc1 (centres undefined)	8%	1%	-2	-8%	2%	0%
CCc1ccccc1NC(=O)CNC(=O)CNC(=O)c1cccs1	-30%	1%	-2	5%	3%	2%
CCOc1c(CC2C(=O)Nc3ccc(Br)cc32)cccc1OC (centres undefined)	16µM*	-2%	.	-28%	?	-20%
Cc1cc(C(=O)COc2ccc(C#N)cc2)c(C)n1-c1ccc2c(c1)OCO2	9.2µM*	6%	-9	10%	9.2µM*	0%
CC(NCC(O)c1ccc([N+](=O)[O-])cc1)C12CC3CC(CC(C3)C1)C2 (centres undefined)	?	1%	-85*	-30%	?	9%
CCCNC(=O)C1(C)CCCN(CCC(=O)c2ccccc2)C1 (centres undefined)	7.3µM*	.	?	14µM*	5.8µM*	16µM*
O=C(CN1CCN(C(=O)c2ccc(-c3nc4ccccc4s3)o2)CC1)Nc1cccc(F)c1	-15%	.	7	-9%	-1%	0%
CN(C)c1ccc(N/C=C/C(=O)c2ccco2)cc1	?	2%	?	-41%	21µM*	-6%
Cc1cc(NS(=O)(=O)c2ccc(NC(=O)COc3ccc(Cl)cc3)cc2)nc(C)n1	?	.	.	-2%	?	-1%
Cc1cccc(C(=O)Nc2cccc(C(=O)NC3CCCC3)c2)c1	?	0%	?	-2%	?	-13%
COc1ccc(C(=O)C(C)OC(=O)c2cccc(S(=O)(=O)Nc3cc(Cl)c(OC)cc3OC)c2)cc1 (centres undefined)	21µM*	7%	-6	-5%	23µM*	-15%
COC(=O)c1c(NC(=O)CC2Nc3cc(C)c(C)cc3NC2=O)sc(C)c1C (centres undefined)	?	3%	7	-18%	21µM*	164%
COc1ccccc1NC(=O)CN1CCN(c2ccc(F)cc2)CC1	?	.	8	-5%	?	-20%
CCCC(=O)Nc1cc(C)c(O)c(-c2nc3ncccc3o2)c1	-19%	2%	.	-14%	-9%	-10%
Cc1ccc2cc(CCNS(=O)(=O)c3ccc(Cl)cc3)c(=O)[nH]c2c1C	23µM*	-5%	-79*	-3%	21µM*	11%
Cc1ccc2nc(-c3ccccn3)c(NC3CCCC3)n2c1	0.33µM*	3%	-14	-19%	1.3µM*	?
Cc1cc(Nc2cccc(O)c2)c2cccc(Br)c2n1	-28%	-1%	.	-7%	-24%	?
COc1ccc(OC(=O)/C=C/c2ccc([N+](=O)[O-])cc2)cc1	?	.	22	-3%	-17%	4%
Cc1cc(C)cc(NC(=O)CCc2c(C)nc3c4cccnc4nn3c2C)c1	18µM*	6%	.	-3%	-26%	?
O=C(NCCCN1CCOCC1)c1cc(-c2ccc(F)cc2)nc2ccccc12	-26%	1%	-27	5%	?	2%
O=C(CCNC(=O)C1CCN(S(=O)(=O)c2ccccc2)CC1)NCc1ccc(Cl)c(Cl)c1	?	5%	2	-42%	?	?
COc1ncc(-c2ccc(N3C(c4ccsc4)=Cc4ccc(F)cc4C3CC(=O)c3ccco3)cc2)cn1 (centres undefined)	?	.	14	.	?	.
SMILES	TDP1 cell noCPT	TDP1 inh	IL-1B inflam inh	HepG2 viability	DT40 TDP1 CPT	TGFb SMAD3 inh
O=C(c1cccs1)c1cn(CCOc2ccc(F)cc2)c2ccccc12	21µM*	2%	.	-18%	16µM*	?
CC(N)c1csc(Nc2cc(Oc3ccccc3)ncn2)n1 (centres undefined)	0.041µM*	.	-65*	-8%	?	-23%
CCn1c(O)c(N=NC(=O)CNC(=O)c2cccnc2)c2ccccc21	?	.	-20	6%	-9%	3%
Cc1ccc2oc(-c3ccc(C)c(NC(=O)COc4ccc(Cl)cc4)c3)nc2c1	-16%	.	.	-10%	-29%	5%
O=C(Nc1nc(-c2ccccn2)cs1)c1cc(Cl)ccc1[N+](=O)[O-]	1.5µM*	12%	58	6%	0.82µM*	11µM*
Cc1ccc(C(=O)Nc2cccc(Oc3ccccc3)c2)o1	?	0%	-26	4%	18µM*	-30%
O=Cc1ccc(-c2c(-c3ccccc3)oc3c2C(OCCCCO)CCC3)o1 (centres undefined)	?	.	-3	.	?	.
COc1cc(CNc2ccc3[nH]c(=O)[nH]c3c2)cc(Br)c1OCC(=O)NC(C)(C)C	?	8%	-68*	-6%	?	4%
COc1cc(NC(=O)c2cc([N+](=O)[O-])ccc2NC(=O)CNC2CCCCC2)cc(OC)c1	16µM*	8%	15	-1%	21µM*	-28%
O=C(COC(=O)c1cc(-c2ccccc2)nc2c(Cl)cccc12)c1ccc(F)cc1	?	.	.	3%	-30%	-4%
COc1ccc(-c2noc(CSc3nnc(CCc4ccccc4)n3-c3ccccc3)n2)cc1OC	16µM*	4%	-10	-23%	15µM*	-13%
CCOC(=O)C(C(=O)OCC)c1c([N+](=O)[O-])c(=O)n2c3c(cccc13)CCC2	21µM*	.	9	-6%	?	0%
CC1CCCN(S(=O)(=O)c2cc3c4c(c2)CC(=O)N4CCC3)C1 (centres undefined)	-25%	5%	.	-13%	-24%	-28%
O=C1C2C3C=CC(C3)C2C(=O)N1c1ccc(Cc2ccncc2)cc1 (centres undefined)	13µM*	1%	17	-19%	?	?
CC1(C)CC(C(=O)N2CCOc3ccc(CN4CCN(Cc5ccccn5)CC4)cc3C2)CCO1 (centres undefined)	2%	.	.	.	10%	.
CCCC[C@@H]1CNC(=S)N1CCc1cccc2ccccc12	18µM*	10%	-21	2%	?	-22%
COc1ccc(CNCc2c(C(=O)O)c(C)n(Cc3ccccc3C)c2C)cc1OC	-1%	5%	.	-1%	-12%	4%
COc1cccc(CNC(=O)c2cc(C)nc3c2c(C)nn3-c2cccc(F)c2)c1	?	-2%	.	-3%	?	2%
O=C(c1ccc(Cn2c(=S)[nH]c3cc4c(cc3c2=O)OCO4)cc1)N1CCN(c2ccccc2)CC1	23µM*	6%	-3	-14%	?	11%
